Inconclusive results are not listed. Activity calls are given as the source filed them. Unless noted, the call rests on the fitted dose curve; in most records, active means well fitted curve in the direction sought with a large enough effect in the repeat runs; inconclusive means weak or mixed curves; inactive means no such curve, though single readings can be large; an effect the other way counts as inactive or inconclusive.

Experiment [1] deals with Thyrotropin receptor (Homo sapiens) (UniProt P16473). Put plainly: qHTS assay to identify small molecule antagonists of the thyroid stimulating hormone receptor (TSHR) signaling pathway (AID 1259385; calls by dose curve; further: nearly all actives have a fitted effect of over 20% in size; further: potency means the concentration at half of the fitted maximal effect). Summed up: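 TSHR-HEK293 cells (800/well) plated 18 h, then compounds with Ro20-1724 and TSH at 1.5 ng/mL final, 30 min at room temperature. cAMP quantified by HTRF (cAMP-d2/anti-cAMP-cryptate, 1 h); 15 concentrations in triplicate.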
Chain of Thyrotropin receptor (Homo sapiens) (P16473 whole entry, looked up): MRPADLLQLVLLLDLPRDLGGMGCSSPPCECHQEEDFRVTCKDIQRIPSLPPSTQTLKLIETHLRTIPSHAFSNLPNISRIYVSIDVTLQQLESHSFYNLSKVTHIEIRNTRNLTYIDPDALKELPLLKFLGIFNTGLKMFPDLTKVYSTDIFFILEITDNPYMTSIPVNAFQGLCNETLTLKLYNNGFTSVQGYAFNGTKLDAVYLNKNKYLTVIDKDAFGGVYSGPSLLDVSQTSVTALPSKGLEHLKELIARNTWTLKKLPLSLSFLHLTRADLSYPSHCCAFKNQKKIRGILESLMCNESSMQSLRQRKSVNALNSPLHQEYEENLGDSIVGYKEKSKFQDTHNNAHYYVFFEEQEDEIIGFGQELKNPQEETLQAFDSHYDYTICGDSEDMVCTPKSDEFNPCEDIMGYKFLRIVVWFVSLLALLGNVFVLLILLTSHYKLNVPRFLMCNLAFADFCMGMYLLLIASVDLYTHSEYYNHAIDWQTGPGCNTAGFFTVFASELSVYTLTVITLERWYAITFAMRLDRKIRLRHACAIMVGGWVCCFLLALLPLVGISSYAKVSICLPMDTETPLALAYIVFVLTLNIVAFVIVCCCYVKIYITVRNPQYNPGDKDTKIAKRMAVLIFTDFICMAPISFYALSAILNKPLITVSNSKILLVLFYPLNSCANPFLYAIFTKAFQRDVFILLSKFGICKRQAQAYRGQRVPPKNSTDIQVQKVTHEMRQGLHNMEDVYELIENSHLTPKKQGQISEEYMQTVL
In general terms: In qHTS, concentration-response curves come from the screen itself.

A short description of experiment [2]: qHTS assay to identify small molecule agonists of the estrogen receptor alpha (ER-alpha) signaling pathway in the presence of an antagonist - cell viability counter screen (AID 1259386).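 Further: series mostly up to about 92 µM; cells exposed to compounds for 22 h at 37 °C before the viability read; nearly all actives have a fitted effect of over 30% in size.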 Put shortly: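 Using estrogen-depleted VM7Luc4E2 cells, the 15-concentration compound series was applied together with 10.0nM ICI-182,780 and incubated 22hr at 37C/5% CO2. Cell viability was then scored by CellTiter-Fluor.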

For experiment [3], the target named is Progesterone receptor (Homo sapiens) (UniProt P06401). The experiment is described as follows: qHTS assay to identify small molecule agonists of the progesterone receptor (PR) signaling pathway (AID 1346784; calls by dose curve; further: nearly all actives have a fitted effect of over 30% in size; further: potency means the concentration at half of the fitted maximal effect). Put shortly: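 HEK 293T PR-UAS-bla reporter cells, 2% charcoal-stripped FBS; 6 hr settle at 37C/5% CO2, compound (DMSO) 16 hr, LiveBLAzer B/G FRET substrate 2 hr RT, fluorescence intensity read.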
Chain of Progesterone receptor (Homo sapiens) (P06401 whole entry, looked up): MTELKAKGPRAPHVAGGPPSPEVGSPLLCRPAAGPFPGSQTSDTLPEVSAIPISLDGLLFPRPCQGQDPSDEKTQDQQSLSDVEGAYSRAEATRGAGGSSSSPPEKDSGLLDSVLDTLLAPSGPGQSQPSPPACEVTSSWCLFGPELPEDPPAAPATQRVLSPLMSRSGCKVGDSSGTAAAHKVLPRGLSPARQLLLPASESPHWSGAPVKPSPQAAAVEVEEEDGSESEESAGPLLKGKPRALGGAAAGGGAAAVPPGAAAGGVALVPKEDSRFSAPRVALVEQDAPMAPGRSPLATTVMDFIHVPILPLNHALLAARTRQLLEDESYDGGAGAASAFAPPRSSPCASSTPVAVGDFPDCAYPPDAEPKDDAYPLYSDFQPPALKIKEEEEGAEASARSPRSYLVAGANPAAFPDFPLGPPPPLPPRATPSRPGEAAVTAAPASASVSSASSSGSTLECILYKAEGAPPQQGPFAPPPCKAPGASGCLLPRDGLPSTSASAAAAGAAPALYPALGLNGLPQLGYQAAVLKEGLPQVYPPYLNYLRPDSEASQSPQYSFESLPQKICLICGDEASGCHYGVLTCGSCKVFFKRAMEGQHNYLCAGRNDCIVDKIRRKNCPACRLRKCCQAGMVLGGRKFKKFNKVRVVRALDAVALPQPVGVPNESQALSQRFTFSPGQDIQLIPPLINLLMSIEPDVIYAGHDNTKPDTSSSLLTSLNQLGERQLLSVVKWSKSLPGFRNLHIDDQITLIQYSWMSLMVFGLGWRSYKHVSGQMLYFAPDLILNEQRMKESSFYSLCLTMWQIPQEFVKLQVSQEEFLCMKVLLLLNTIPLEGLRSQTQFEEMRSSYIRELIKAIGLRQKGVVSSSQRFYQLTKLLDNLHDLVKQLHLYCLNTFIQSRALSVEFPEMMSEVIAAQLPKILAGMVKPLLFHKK

For experiment [4] the target is unchanged. The experiment is described as follows: qHTS assay to identify small molecule antagonists of the progesterone receptor (PR) signaling pathway (AID 1346795; active means well fitted inhibition curve with a large enough effect in the signal ratio in the repeat runs, not every such curve was filed as active; the % refers to the signal ratio; further: potency means the concentration at half of the fitted maximal effect). Put shortly:
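Beta-lactamase reporter, HEK293T PR-UAS-bla line; 2% charcoal-stripped FBS; 6 hr pre-incubation, 37C/5% CO2. Compound + R5020 1 nM final, 16 hr. LiveBLAzer B/G FRET substrate, 2 hr RT; fluorescence intensity read.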

A short description of experiment [5]: qHTS assay to identify small molecule antagonists of the progesterone receptor (PR) signaling pathway - cell viability counter screen (AID 1346798). Further: series mostly up to about 92 µM; nearly all actives have a fitted effect of over 50% in size. Put shortly: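 Luminescence readout (CellTiter-Glo, 30 min, RT) of viability in PR-UAS-bla HEK293T cells exposed to compound and R5020 agonist for 16 hr at 37C, 5% CO2; run in the same wells as the beta-lactamase reporter read.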

A short description of experiment [6]: qHTS assay to identify small molecule antagonists of the TGF-beta/Smad signaling pathway - cell viability counter screen (AID 1346824). Further: nearly all actives have a fitted effect of over 50% in size. Summed up: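 SBE-bla HEK 293T cells, incubated overnight, then compound plus 0.25 ng/mL TGF-beta1 (stock added) for 5 hr at 37 C. Viability was read in the same wells by CellTiter-Glo luminescence after 30 min at room temperature.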

Experiment [7] in a line: qHTS assay to identify small molecule agonists of the TGF-beta/Smad signaling pathway - cell viability counter screen (AID 1346829). Further: top concentration of the series differs between compounds; nearly all actives have a fitted effect of over 45% in size. Put shortly: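 HEK 293T SBE-bla line, 5 hr compound exposure at 37 C, multiplexed CellTiter-Glo viability read by luminescence.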
A short description of experiment [8]: qHTS assay to identify small molecule agonists of the TGF-beta/Smad signaling pathway (AID 1346859; active means well fitted activation curve with a large enough effect in the signal ratio in the repeat runs, not every such curve was filed as active; the % refers to the signal ratio; further: series mostly up to about 77 µM). Summed up: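 Read-out: fluorescence at 460 and 530 nm (405 nm excitation) after a 2 hr room-temperature incubation with beta-lactamase FRET substrate. SBE-bla HEK 293T cells had been treated with test compounds for 5 hr at 37 C.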
The target in experiment [9] is Thyrotropin-releasing hormone receptor (Homo sapiens) (UniProt P34981). The experiment is described as follows: qHTS assay to identify small molecule antagonists of the thyrotropin-releasing hormone receptor (TRHR) signaling pathway (AID 1346877; active means well fitted inhibition curve with a large enough effect in the repeat runs, not every such curve was filed as active; further: series mostly up to about 51 µM). Put shortly: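 Calcium signal in dye-loaded TRHR/HEK293 cells; compounds added 5 min before TRH (1 nM final); fluorescence monitored 3 min at 1 s steps.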
Chain of Thyrotropin-releasing hormone receptor (Homo sapiens) (P34981 whole entry, looked up): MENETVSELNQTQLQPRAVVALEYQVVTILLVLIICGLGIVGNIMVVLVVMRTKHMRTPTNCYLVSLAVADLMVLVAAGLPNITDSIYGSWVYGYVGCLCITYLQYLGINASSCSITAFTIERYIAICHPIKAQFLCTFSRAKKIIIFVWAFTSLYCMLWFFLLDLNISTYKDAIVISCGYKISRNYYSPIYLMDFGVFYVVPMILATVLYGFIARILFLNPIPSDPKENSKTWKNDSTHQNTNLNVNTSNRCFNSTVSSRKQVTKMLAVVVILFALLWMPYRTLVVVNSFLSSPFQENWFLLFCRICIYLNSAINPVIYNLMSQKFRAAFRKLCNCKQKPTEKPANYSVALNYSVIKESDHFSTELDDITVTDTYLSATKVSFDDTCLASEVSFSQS

Experiment [10] can be described thus: qHTS assay to identify small molecule agonists of the progesterone receptor (PR) signaling pathway - cell viability counter screen (AID 1346799; calls by dose curve; further: nearly all actives have a fitted effect of over 45% in size). Summed up:
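HEK293T PR-UAS-bla, 3,000 cells/well, 2% charcoal-stripped FBS; 6 h settle, compound 16 h at 37C/5% CO2; LiveBLAzer 2 h RT, then CellTiter-Glo 30 min RT, luminescence read.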

Turning to `CC1(C)CC(O)CC(C)(C)N1[O]`, the Potency result in [1], in [2], in experiment [3], in [4] and in experiment [5] was “inactive” throughout. Also, the compound was called inactive in experiment [6], in [7], in [8] and in experiment [9].
For the compound `C=CC(=O)OCCCCCCCCCC`, the Potency entry in experiment [1], in experiment [2], in experiment [3], in [4], in experiment [5] and in experiment [10] was “inactive” each time. Further, the compound was classed as inactive in [7], in [8] and in experiment [9].
As to `NC(=O)c1ccccc1`, the Potency entry in experiment [1], in experiment [2], in experiment [3], in experiment [4], in experiment [5] and in experiment [10] was “inactive” in each case. For the same compound, the call in experiment [6], in experiment [7], in experiment [8] and in [9] was inactive.
Regarding `O=[N+]([O-])c1ccc(Cl)cc1Cl`, the Potency result in experiment [1], in experiment [2], in [4] and in experiment [5] was “inactive” throughout. Also, the Potency in [3] was 24 µM (active). In addition, the result in [7], in experiment [8] and in experiment [9] was inactive.
With `CCC1=C(C)CN(C(=O)NCCc2ccc(S(=O)(=O)NC(=O)NC3CCC(C)CC3)cc2)C1=O` (centres undefined), the Potency result in [1], in [2], in [3], in [4] and in experiment [5] was “inactive” in each case. Moreover, the outcome in experiment [6] and in experiment [7] was inactive.
Turning to `CCCC1CCCC(=O)O1` (centres undefined), the Potency entry in [1], in experiment [2], in experiment [3], in experiment [4], in experiment [5] and in [10] was “inactive” throughout. The call in experiment [6], in [7] and in [9] was inactive.
Consider `C=CC(=O)NC(C)(C)C`, for which the Potency result in [1], in [2], in experiment [3], in [4] and in experiment [5] was “inactive” throughout. Further, the result in experiment [6], in [7], in [8] and in experiment [9] was inactive.
For `COc1ccc(C(=O)Nc2ccccc2)cc1[N+](=O)[O-]`, the Potency entry in experiment [1], in [2], in experiment [3], in experiment [5] and in [10] was “inactive” in each case. In addition, the Potency in [4] was 54.9 µM (active). For the same compound, the result in experiment [6], in experiment [7] and in experiment [9] was inactive.
With `Oc1ccc(Oc2ccccc2)cc1`, the Potency result in experiment [1], in [2], in experiment [3] and in experiment [5] was “inactive” throughout. Further, the Potency in experiment [4] was 20.6 µM (active). Further, the compound was called inactive in experiment [6], in experiment [7] and in [8].
As for `CC1(C)[C@@H]2CC[C@]3(C2)[C@@H]1C(=O)CCC3(C)C`, the Potency result in experiment [1], in [2], in [3], in experiment [4] and in [5] was “inactive” each time. Moreover, the outcome in experiment [6], in experiment [7] and in experiment [8] was inactive.
With `C=C[Si](OCC)(OCC)OCC`, the Potency entry in experiment [1], in [2], in experiment [3], in experiment [4], in experiment [5] and in [10] was “inactive” in each case. Also, the compound was classed as inactive in experiment [7], in [8] and in [9].
As to `Cc1cc(SC2=C(O)C[C@@](CCc3ccc(N)cc3)(C(C)C)OC2=O)c(C(C)(C)C)cc1CO`, the Potency entry in experiment [1], in experiment [2], in experiment [3], in experiment [4], in experiment [5] and in experiment [10] was “inactive” each time. The result in experiment [6], in experiment [7] and in experiment [9] was inactive.
As for `COC(=O)c1cc(Cl)ccc1[N+](=O)[O-]`, the Potency result in [1], in [2], in experiment [3], in experiment [4], in experiment [5] and in [10] was “inactive” each time. Besides, the call in experiment [6], in experiment [7], in [8] and in experiment [9] was inactive.
Consider `CCCCOC(=O)CC#N`, for which the Potency result in experiment [1], in experiment [2], in experiment [3], in [4], in experiment [5] and in experiment [10] was “inactive” each time. For the same compound, the outcome in experiment [7] and in experiment [8] was inactive.
Turning to `O=C(O)c1ccccc1-n1cc(C(=O)O)c(=O)c2cc(Nc3c(F)cc(F)cc3Cl)c(Cl)cc21`, the Potency entry in experiment [1], in experiment [2], in experiment [3], in experiment [4] and in experiment [5] was “inactive” in each case. Moreover, the outcome in experiment [6], in experiment [7] and in [8] was inactive.
In the case of `CC(Cc1ccccc1)(NC(=O)CN)c1ccccc1` (centres undefined), the Potency result in [1], in experiment [2], in experiment [3], in experiment [4] and in [5] was “inactive” throughout. Besides, the call in experiment [6], in [7] and in experiment [8] was inactive.
As to `OCCOc1cccc(OCCO)c1`, the Potency entry in [1], in experiment [2], in [3], in experiment [4] and in [5] was “inactive” throughout. The compound was called inactive in experiment [7], in experiment [8] and in experiment [9].
For the compound `CCN(CCCCOC(=O)c1ccc(OC)c(OC)c1)C(C)Cc1ccc(OC)cc1` (centres undefined), in [1], the Potency was 29.8 µM (active). Besides, the Potency result in [2], in [3], in experiment [4] and in [5] was “inactive” throughout. Further, the result in [6], in [7], in experiment [8] and in experiment [9] was inactive.
Consider `O=C(O)c1cc(C(=O)O)cc([N+](=O)[O-])c1`, for which the Potency entry in experiment [1], in experiment [2], in experiment [3], in experiment [4] and in experiment [5] was “inactive” each time. Further, the result in [6], in experiment [7], in experiment [8] and in experiment [9] was inactive.
As to `OCCCO`, the Potency result in [1], in experiment [2], in experiment [3], in experiment [4] and in experiment [5] was “inactive” each time. Besides, the call in experiment [6], in [7] and in experiment [8] was inactive.
Consider `O=C1OC(=O)C2CC=CCC12` (centres undefined), for which the Potency result in experiment [1], in experiment [2], in experiment [3], in experiment [4] and in [5] was “inactive” each time. The outcome in experiment [6], in [7], in experiment [8] and in experiment [9] was inactive.
`CCCCCCCCCCCCCCCCN`: the Potency entry in [1], in [2], in [3], in experiment [4] and in [5] was “inactive” throughout. In addition, the outcome in experiment [6], in experiment [7] and in [8] was inactive.
As to `O=[N+]([O-])c1cccc(I)c1`, the Potency result in experiment [1], in experiment [2], in experiment [3], in [4], in experiment [5] and in experiment [10] was “inactive” each time. Further, the call in experiment [7] and in experiment [8] was inactive.
Take `CC(C)Oc1ccccc1O`: the Potency entry in experiment [1], in experiment [2], in [3], in experiment [4] and in experiment [5] was “inactive” in each case. Also, the compound was called inactive in [7], in experiment [8] and in experiment [9].
As for `CC(C)=CCC[C@H](C)CCO`, the Potency result in [1], in [2], in experiment [3], in [4] and in [5] was “inactive” throughout. The outcome in experiment [6], in [7], in experiment [8] and in experiment [9] was inactive.

Source of the values: PubChem BioAssay (Tox21).
